Bioassay records: PubChem, several laboratories
Sampled rows, rich in hits. Any-hit rate of the full collection: about 2.4%.
CRFR2-BP antag: blocks CRF-induced signaling of the CRF-BP/CRF-R2 complex; HEK293 CRF-R2/CRF-BP, CRF-induced calcium fluorescence; inhibition, % at 11.8 µM; 350,000 tested, 0.59% active;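 active means inhibition of the ligand-induced calcium signal above about 50% at the single tested concentration, limit read from the data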
ABHD5-PLIN5 inh: inhibitors of human ABHD5-perilipin-5 interaction. 360,000 tested, 0.78% active. Split G. princeps luciferase complementation, luminescence, 4 h. AID 602281. inhibition, % at 4 µM. Q00G26+Q8WTS1;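 active means inhibition above the mean inhibition across every tested compound plus 3 SD, cut at about 22% in these data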;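 further: 0% = DMSO only wells and the 100% control is not disclosed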
TLR4-MyD88 BLA: blocks binding of human TLR4 to MyD88; HeLa CL3-4 TLR4/MyD88 BLA complementation, FRET ratio; inhibition, % at 8.4 µM; AID 861; O00206+Q99836; 200,000 tested, 0.18% active; in the data active means inhibition above about 25%;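 further: 0% = vehicle and 100% = reference inhibitor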
Target sequence (O00206 whole entry, looked up): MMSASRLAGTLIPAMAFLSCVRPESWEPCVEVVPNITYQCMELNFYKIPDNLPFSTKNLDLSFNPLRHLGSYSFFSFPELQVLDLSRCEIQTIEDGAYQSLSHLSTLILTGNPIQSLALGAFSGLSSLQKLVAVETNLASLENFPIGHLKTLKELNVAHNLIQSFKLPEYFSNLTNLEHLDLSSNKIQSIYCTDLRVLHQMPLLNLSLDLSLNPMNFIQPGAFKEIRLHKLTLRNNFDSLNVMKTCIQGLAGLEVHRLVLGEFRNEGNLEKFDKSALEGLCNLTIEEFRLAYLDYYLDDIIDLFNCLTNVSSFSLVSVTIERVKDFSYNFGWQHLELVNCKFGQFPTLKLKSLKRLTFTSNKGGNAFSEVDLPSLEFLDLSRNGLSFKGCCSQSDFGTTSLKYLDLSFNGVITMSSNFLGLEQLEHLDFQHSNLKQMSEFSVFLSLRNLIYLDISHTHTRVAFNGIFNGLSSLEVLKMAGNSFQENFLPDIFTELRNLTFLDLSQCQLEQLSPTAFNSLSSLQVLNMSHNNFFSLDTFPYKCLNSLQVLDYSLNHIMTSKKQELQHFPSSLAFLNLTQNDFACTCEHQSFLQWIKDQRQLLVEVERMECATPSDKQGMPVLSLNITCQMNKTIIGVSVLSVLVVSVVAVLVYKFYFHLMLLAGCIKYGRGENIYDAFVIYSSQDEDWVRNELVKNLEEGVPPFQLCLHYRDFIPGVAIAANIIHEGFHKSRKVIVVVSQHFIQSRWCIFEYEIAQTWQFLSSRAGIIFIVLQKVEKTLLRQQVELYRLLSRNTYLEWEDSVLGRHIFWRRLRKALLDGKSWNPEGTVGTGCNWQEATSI
Target sequence (Q99836 whole entry, looked up): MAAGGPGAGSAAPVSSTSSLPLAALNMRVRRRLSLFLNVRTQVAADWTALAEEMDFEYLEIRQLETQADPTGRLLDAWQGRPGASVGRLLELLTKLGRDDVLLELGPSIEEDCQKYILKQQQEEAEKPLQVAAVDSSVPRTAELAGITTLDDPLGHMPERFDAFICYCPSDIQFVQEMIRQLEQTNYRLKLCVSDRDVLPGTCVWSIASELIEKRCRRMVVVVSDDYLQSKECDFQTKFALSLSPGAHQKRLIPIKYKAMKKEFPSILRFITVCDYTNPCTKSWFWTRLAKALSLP
TLR9-MyD88 inh: TLR9-MyD88 interaction inhibition; inhibition, % at 4.98 µM; Q9NR96+Q99836; AID 504734; 340,000 tested, 0.21% active; CHO BLA complementation TLR9-MyD88, CCF4 FRET ratio;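 active means inhibition above the mean over all tested compounds plus 3 SD, cut at about 21% in these data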;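 further: 0% = DMSO only wells and 100% = clavulanate BLA inhibitor control wells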
HTR2A ag: activates the mouse 5-HT2A serotonin receptor; P35363; CHO-K1 mHTR2A beta-arrestin complementation, luminescence; percent of 30 µM serotonin response; activation, % at 7.6 µM; 360,000 tested, 0.66% active;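 active means activation above a run cutoff, the mean activation of all tested compounds plus 3 SD, cut at about 14% in these data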;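 further: 0% = plate median of compound wells and 100% = 30 µM serotonin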
NOD2-RIPK2 inh: NOD2-RIPK2 protein interaction inhibition. CHO BLA complementation NOD2-RIPK2, CCF4 ratio. inhibition, % at 4.98 µM. 360,000 tested, 0.38% active. AID 624267; in the data active means inhibition above about 21%;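 further: 0% = vehicle only and 100% = reference blocker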
MOR ag counter: activates human mu opioid receptor in HTR2A counterscreen; activation, % at 9.3 µM; 2,300 tested, 5.3% active; U2OS OPRM1 beta-arrestin PathHunter, luminescence; DMSO 0%, DAMGO 9.3 µM 100%; AID 624380; shares compounds with HTR2A ag;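 active means mean activation above the mean of DMSO-only wells plus 3 SD, cut at about 0.5% in these data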
HTR2A ag conf: mouse HTR2A agonism confirmed; shares compounds with HTR2A ag; CHO-K1 PathHunter beta-arrestin recruitment, luminescence; DMSO 0%, 30 µM serotonin 100%; activation, % at 7.6 µM; 2,300 tested, 19% active; AID 624381;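 active means mean activation across triplicates above the hit threshold derived in the original primary screen, cut at about 15% in these data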
Active calls of the source: *; . = no result given.

SMILES | CRFR2-BP antag | ABHD5-PLIN5 inh | TLR4-MyD88 BLA | TLR9-MyD88 inh | HTR2A ag | NOD2-RIPK2 inh | MOR ag counter | HTR2A ag conf
CC1(C)CC2(C)OC2C2(C1)N=NC(=Nc1ccccc1)O2 (stereo not given) | . | -1 | . | . | 0 | -4 | . | .
COc1cccc(CNS(=O)(=O)c2cc3c4c(c2)CCN4C(=O)CC3)c1 | 8 | 2 | . | 6 | 18* | 6 | -1 | -3
CCCc1nc2c(C)cc(Br)cn2c1Cc1ccccc1C(F)(F)F | . | -11 | . | . | -6 | -8 | . | .
Cc1ccc(NC2=CC(=O)C(=O)c3ccccc32)cc1 | 4 | -15 | -10 | -2 | -5 | -2 | . | .
O=C(Nc1cnc2ccccn2c1=O)c1ccc(F)cc1 | 11 | 0 | -12 | -4 | 17* | 0 | -1 | -3
O=C(CSc1n[nH]c(-c2ccccn2)n1)Nc1ccccc1 | 0 | -4 | . | 6 | 15* | -18 | -1 | -5
COc1ccccc1Nc1nnc(SCC(=O)N2CC(=O)Nc3ccccc32)s1 | -3 | 4 | -1 | -12 | 18* | 0 | -1 | -4
O=C(Nc1ccc2c(c1)OCO2)C1Cc2c(-c3ccc4c(c3)OCO4)ccnc2O1 (stereo not given) | . | 6 | . | . | -3 | 10 | . | .
Cc1nc2c(OCc3ccc(Cl)cc3)cccn2c1N(C)C(=O)CCC1CCCC1 | . | 0 | . | . | -1 | -4 | . | .
O=C(NCc1ccccc1)C1C(c2ccccc2)=Nc2ccccc2N1C(=O)c1cnccn1 (stereo not given) | . | 7 | . | . | 14* | -7 | -1 | 0
Cc1cccc(NC(=O)c2cc3c(=O)n4ccccc4nc3n(CC(C)C)c2=N)c1 | 6 | 0 | 1 | 6 | 15* | -18 | 0 | 2
Cc1ccccc1-n1ncc2c(SCC(=O)NC3CCCC3)ncnc21 | 1 | 2 | . | -9 | 0 | -11 | . | .
O=C(O)c1ccc(S(=O)(=O)N2CCC3(CC2)CC(=O)c2ccccc2O3)cc1 | -3 | 6 | . | -8 | 19* | -9 | 0 | 2
COc1cc(NC(=O)c2ccc(-c3cnn(C)c3)c3ccoc23)cc(OC)c1OC | . | 5 | . | . | 1 | -13 | . | .
O=C(NCC(=O)N1CCN(S(=O)(=O)c2ccc3c(c2)OCCO3)CC1)c1ccccc1F | 2 | 3 | . | 1 | 15* | 10 | -1 | -3
COc1ccc(N2C(=O)c3ccccc3NC(=O)C2C(=O)Nc2ccc(N3CCOCC3)cc2)cc1 (stereo not given) | . | 1 | . | . | 2 | -10 | . | .
COc1ccc2oc(C(=O)OCC(=O)N3CCCC(C)C3)c(C)c2c1 (stereo not given) | 2 | 2 | . | 2 | 20* | 3 | -1 | -3
O=C(Nc1nc2ccccc2s1)c1ccc(F)cc1 | -12 | -6 | 6 | -9 | 53* | -1 | 0 | -3
COc1cc(CN2CCN(Cc3ccc([N+](=O)[O-])cc3)CC2)c([N+](=O)[O-])cc1OC | 23 | -1 | -9 | -1 | -1 | -14 | . | .
CC(C)(CNC(=O)c1ccc(NS(=O)(=O)c2ccc(Br)cc2)cc1)N1CCOCC1 | 1 | -6 | . | -11 | -5 | -11 | . | .
Cc1ccc(NC(=O)COc2ccc(S(=O)(=O)N3CCOCC3)cc2)cc1 | -14 | 4 | 6 | 7 | 20* | 7 | -1 | -4
CCN(C(=O)CSc1ccc2ccccc2c1)C1CCS(=O)(=O)C1 (stereo not given) | 15 | 1 | -1 | 3 | 16* | -12 | -1 | 0
C[N+](C)(CCOc1ccccc1)Cc1ccccc1 | 25 | -7 | . | -3 | 35* | -1 | 1.6* | 3
CCN1/C(=C/c2ccc3ccccc3[n+]2CCCS(=O)(=O)[O-])C=Cc2cc(C)ccc21 | -8 | 13 | . | 1 | -5 | 5 | . | .
C/C(=N\NC(=O)c1cccnc1)c1cccc([N+](=O)[O-])c1 | 4 | 3 | -4 | -5 | 0 | -7 | . | .
SMILES | CRFR2-BP antag | ABHD5-PLIN5 inh | TLR4-MyD88 BLA | TLR9-MyD88 inh | HTR2A ag | NOD2-RIPK2 inh | MOR ag counter | HTR2A ag conf
Cn1c(N)c(C(=O)/C=C/c2ccccc2)c(=O)[nH]c1=O | -1 | 1 | . | -2 | 26* | -7 | -1 | -4
Cc1cc(O)ccc1C1(c2ccc(O)cc2C)OC(=O)c2ccccc21 | -31 | -1 | 18 | 15 | -2 | 2 | . | .
COc1cc(/C=C(/C#N)C(=O)c2c(C)[nH]c3ccccc23)ccc1OCC#N | -25 | 3 | . | -5 | 0 | 7 | . | .
O=C1c2ccccc2C(=O)N1c1ncccn1 | 0 | 0 | -2 | 1 | 22* | -14 | 0 | 3
CCN1CCN(C(CNS(=O)(=O)c2ccc(OC)c(C)c2)c2cccnc2)CC1 (stereo not given) | -17 | 2 | . | 3 | 20* | 5 | -1 | -3
Cc1cc2c(cc1C)-n1nnnc1C(N(C)Cc1ccccc1)C(=O)N2 (stereo not given) | . | -3 | . | . | 0 | -15 | . | .
Cc1ccccc1NC(=O)c1cccc(NC(=O)c2ccco2)c1 | 2 | -6 | . | -7 | 15* | 2 | -1 | 0
Nc1[nH]c(C(=O)c2ccccc2)c(-c2c(F)cccc2F)c1C(=O)c1ccc(Cl)c(Cl)c1 | . | -16 | . | . | 1 | -4 | . | .
O=C(NCc1ccccn1)C1CC(=O)N(C2CCCC2)C1 (stereo not given) | 14 | -5 | 8 | 0 | 20* | -12 | -1 | -4
C=CCN1CCc2c(cc(O)c(O)c2Cl)C(c2ccccc2)C1 (stereo not given) | 39 | 6 | . | 3 | 60* | 5 | 0 | 148*
O=C(O)C1C(c2ccccc2)C(C(=O)OCc2ccco2)C1c1ccccc1 (stereo not given) | -11 | 4 | -4 | -8 | -1 | 2 | . | .
COc1ccc(CCNC(=O)CC(C)S(=O)(=O)c2ccc3c(c2)NC(=O)CO3)cc1OC (stereo not given) | 0 | -1 | . | -13 | 15* | -12 | 0 | -4
NC(c1csc(Nc2ccc(C(=O)NCCCO)cn2)n1)c1ccccc1Cl (stereo not given) | . | 1 | . | . | 2 | 4 | . | .
O=C(O)c1cccc2c1Cc1cc([N+](=O)[O-])ccc1-2 | -3 | 0 | . | -6 | 15* | 0 | 0 | -1
Cc1ccccc1C(=O)c1cccn1CC(=O)NCc1ccccc1Cl | 17 | 10 | . | 0 | 26* | 20 | 0 | 5
O=C(/C=C/c1ccccc1[N+](=O)[O-])OCC(=O)c1ccccc1 | -10 | -4 | 1 | -9 | -5 | 9 | . | .
Cc1cccc(C2CC3(CC(C)(C)NC(=S)N3)Oc3cc(O)ccc32)c1 (stereo not given) | -10 | 0 | 2 | . | 1 | -1 | . | .
